# Reference: PubChem BioAssay AID1159580 (chemical genetic matrix, 2015)
# Out of some 5,500 compounds screened, about 2,000 (36%) were called active. Roughly 18% stayed inconclusive and do not appear here. The list shows a part of the results. Values without a mark were called inactive. No stated cut-off is given here; in the data, active means normalized growth mostly below about 0.91 (no sharp cut-off); inconclusive means no clear call, values can overlap the other calls; inactive means mostly above about 0.92.
# Experiment: chemical genetic growth profiling, strain panel (AID 1159580);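 further: tested at 20 µM; growth read once vehicle control cultures reached saturation at 30 °C; 1 = growth at the plate median or of vehicle wells; lower values mean less growth of the strain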
# Conditions: S. cerevisiae deletion strains, growth OD
# [1] = locus YAR019C, strain CDC15, hits give low values
# [2] = locus YBL105C, strain PKC1, hits give low values
# [3] = locus YBR135W, strain CKS1, hits give low values
# [4] = locus YBR136W, strain MEC1, hits give low values
# [5] = locus YBR160W, strain CDC28, hits give low values
# [6] = locus YDL017W, strain CDC7, hits give low values
# [7] = locus YDL028C, strain MPS1, hits give low values
# [8] = locus YDL101C, strain DUN1, hits give low values
# [9] = locus YDL108W, strain KIN28, hits give low values
# [10] = locus YDL132W, strain cdc53, hits give low values
# [11] = locus YDL214C, strain PRR2, hits give low values
# [12] = locus YDR052C, strain DBF4, hits give low values
# [13] = locus YDR054C, strain cdc34, hits give low values
# [14] = locus YDR226W, strain ADK1, hits give low values
# [15] = locus YDR477W, strain SNF1, hits give low values
# [16] = locus YER123W, strain YCK3, hits give low values
# [17] = locus YER133W, strain GLC7, hits give low values
# [18] = locus YFL009W, strain cdc4, hits give low values
# [19] = locus YFL029C, strain CAK1, hits give low values
# [20] = locus YFR003C, strain YPI1, hits give low values
# [21] = locus YFR019W, strain FAB1, hits give low values
# [22] = locus YFR028C, strain CDC14, hits give low values
# [23] = locus YGR040W, strain KSS1, hits give low values
# [24] = locus YGR052W, strain FMP48, hits give low values
# [25] = locus YGR092W, strain DBF2, hits give low values
# [26] = locus YHR030C, strain SLT2, hits give low values
# [27] = locus YHR079C, strain IRE1, hits give low values
# [28] = locus YHR082C, strain KSP1, hits give low values
# [29] = locus YHR205W, strain SCH9, hits give low values
# [30] = locus YIL147C, strain SLN1, hits give low values
# [31] = locus YJL095W, strain BCK1, hits give low values
# [32] = locus YJL128C, strain PBS2, hits give low values
# [33] = locus YJL157C, strain FAR1, hits give low values
# [34] = locus YJR016C, strain ILV3, hits give low values
# [35] = locus YJR066W, strain TOR1 (second series), hits give low values
# [36] = locus YJR066W, strain TOR1, hits give low values
# [37] = locus YKL048C, strain ELM1, hits give low values
# [38] = locus YKL067W, strain YNK1, hits give low values
# [39] = locus YKL101W, strain HSL1, hits give low values
# [40] = locus YKL193C, strain SDS22, hits give low values
# [41] = locus YKL203C, strain TOR2, hits give low values
# [42] = locus YLR113W, strain HOG1, hits give low values
# [43] = locus YLR133W, strain CKI1, hits give low values
# [44] = locus YLR403W, strain SFP1, hits give low values
# [45] = locus YML070W, strain DAK1, hits give low values
# [46] = locus YMR001C, strain CDC5, hits give low values
# [47] = locus YMR205C, strain PFK2 (second series), hits give low values
# [48] = locus YMR277W, strain FCP1, hits give low values
# [49] = locus YNL006W, strain LST8, hits give low values
# [50] = locus YNL020C, strain ARK1, hits give low values
# [51] = locus YNL161W, strain CBK1, hits give low values
# [52] = locus YNL183C, strain NPR1, hits give low values
# [53] = locus YNL207W, strain RIO2, hits give low values
# [54] = locus YNL222W, strain SSU72, hits give low values
# [55] = locus YNL307C, strain MCK1 (second series), hits give low values
# [56] = locus YOL078W, strain AVO1, hits give low values
# [57] = locus YOL136C, strain PFK27, hits give low values
# [58] = locus YOR061W, strain CKA2, hits give low values
# [59] = locus YOR119C, strain RIO1, hits give low values
# [60] = locus YOR231W, strain MKK1, hits give low values
# [61] = locus YOR329C, strain SCD5, hits give low values
# [62] = locus YPL031C, strain PHO85, hits give low values
# [63] = locus YPL153C, strain RAD53, hits give low values
# [64] = locus YPL204W, strain HRR25, hits give low values
# [65] = locus YPL209C, strain IPL1, hits give low values
# [66] = locus YPL256C, strain CLN2, hits give low values
# [67] = locus YPR025C, strain CCL1, hits give low values
# [68] = locus YPR106W, strain ISR1, hits give low values
# [69] = locus YPR111W, strain DBF20, hits give low values
# [70] = strain NNK1, hits give low values
# [71] = strain TSCII, hits give low values
compound,measurement,setting,value
Cc1ccc(Nc2ccnc3cc(Cl)ccc23)cc1F,normalized growth,[1],0.997
same,normalized growth,[2],0.993
same,normalized growth,[3],0.995
same,normalized growth,[4],0.995
same,normalized growth,[5],0.988
same,normalized growth,[6],1
same,normalized growth,[7],0.991
same,normalized growth,[8],0.992
same,normalized growth,[9],0.995
same,normalized growth,[10],0.987
same,normalized growth,[11],0.942
same,normalized growth,[12],0.991
same,normalized growth,[13],0.985
same,normalized growth,[14],0.997
same,normalized growth,[15],0.946
same,normalized growth,[16],0.918
same,normalized growth,[17],0.96
same,normalized growth,[18],0.983
same,normalized growth,[19],0.986
same,normalized growth,[20],0.996
same,normalized growth,[21],0.943
same,normalized growth,[22],0.989
same,normalized growth,[23],0.945
same,normalized growth,[24],1.06
same,normalized growth,[25],0.973
same,normalized growth,[26],0.826 (active)
same,normalized growth,[27],0.96
same,normalized growth,[28],1
same,normalized growth,[29],0.915
same,normalized growth,[30],0.992
same,normalized growth,[31],0.905
same,normalized growth,[32],0.935
same,normalized growth,[33],0.965
same,normalized growth,[34],0.998
same,normalized growth,[35],0.946
same,normalized growth,[36],0.967
same,normalized growth,[37],0.943
same,normalized growth,[38],0.937
same,normalized growth,[39],0.951
same,normalized growth,[40],0.997
same,normalized growth,[41],0.977
same,normalized growth,[42],0.924
same,normalized growth,[43],0.94
same,normalized growth,[44],0.951
same,normalized growth,[45],0.947
same,normalized growth,[46],0.995
same,normalized growth,[47],0.956
same,normalized growth,[48],0.995
same,normalized growth,[49],1.01
same,normalized growth,[50],0.943
same,normalized growth,[51],1
same,normalized growth,[52],0.936
same,normalized growth,[53],0.997
same,normalized growth,[54],1
same,normalized growth,[55],0.918
same,normalized growth,[56],0.997
same,normalized growth,[57],0.934
same,normalized growth,[58],0.978
same,normalized growth,[59],1.04
same,normalized growth,[60],0.972
same,normalized growth,[61],0.996
same,normalized growth,[62],0.947
same,normalized growth,[63],0.938
same,normalized growth,[64],0.927
same,normalized growth,[65],0.998
same,normalized growth,[66],0.92
same,normalized growth,[67],0.99
same,normalized growth,[68],0.994
same,normalized growth,[69],0.976
same,normalized growth,[70],0.981
same,normalized growth,[71],0.99
Fc1cc(I)ccc1Nc1ccnc2cc(Cl)ccc12,normalized growth,[1],0.977
same,normalized growth,[2],0.975
same,normalized growth,[3],0.981
same,normalized growth,[4],0.989
same,normalized growth,[5],0.978
same,normalized growth,[6],0.977
same,normalized growth,[7],0.979
same,normalized growth,[8],0.981
same,normalized growth,[9],0.986
same,normalized growth,[10],0.986
same,normalized growth,[11],0.911
same,normalized growth,[12],0.968
same,normalized growth,[13],0.974
same,normalized growth,[14],0.993
same,normalized growth,[15],0.949
same,normalized growth,[16],0.901
same,normalized growth,[17],0.948
same,normalized growth,[18],0.978
same,normalized growth,[19],0.98
same,normalized growth,[20],0.991
same,normalized growth,[21],0.943
same,normalized growth,[22],0.981
same,normalized growth,[23],0.918
same,normalized growth,[24],1.06
same,normalized growth,[25],0.954
same,normalized growth,[26],0.841 (active)
same,normalized growth,[27],1
same,normalized growth,[28],0.974
same,normalized growth,[29],0.93
same,normalized growth,[30],0.981
same,normalized growth,[31],0.939
same,normalized growth,[32],0.978
same,normalized growth,[33],0.954
same,normalized growth,[34],0.975
same,normalized growth,[35],0.953
same,normalized growth,[36],0.958
same,normalized growth,[37],0.94
same,normalized growth,[38],0.934
same,normalized growth,[39],0.932
same,normalized growth,[40],0.991
same,normalized growth,[41],0.976
same,normalized growth,[42],0.915
same,normalized growth,[43],0.933
same,normalized growth,[44],0.95
same,normalized growth,[45],0.933
same,normalized growth,[46],0.985
same,normalized growth,[47],0.937
same,normalized growth,[48],0.984
same,normalized growth,[49],0.998
same,normalized growth,[50],0.912
same,normalized growth,[51],0.983
same,normalized growth,[52],0.957
same,normalized growth,[53],0.984
same,normalized growth,[54],0.996
same,normalized growth,[55],0.91
same,normalized growth,[56],0.981
same,normalized growth,[57],0.925
same,normalized growth,[58],0.966
same,normalized growth,[59],1.02
same,normalized growth,[60],0.95
same,normalized growth,[61],0.986
same,normalized growth,[62],0.911
same,normalized growth,[63],0.923
same,normalized growth,[64],0.912
same,normalized growth,[65],0.983
same,normalized growth,[66],0.951
same,normalized growth,[67],0.986
same,normalized growth,[68],0.973
same,normalized growth,[69],0.972
same,normalized growth,[70],0.973
same,normalized growth,[71],0.982
